A selection: hits, their analogues and other compounds. The true share with any hit is near 2.8%.
EWS-Fli inh: EWS/Fli-driven NR0B1 reporter inhibitors, primary screen, A673 cells, NR0B1 luciferase, luminescence, MLPCN library; viability-normalised; 0.67% of 350,000 active; inhibition, % at 12.6 µM;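 active = mean inhibition of at least 50% after viability correction, with every replicate also passing that limit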;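 also: firefly luciferase signal divided by Alamar Blue viability fluorescence both relative to DMSO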
TWEAK Fn14 block: inhibitors of TWEAK-Fn14 signaling, primary screen, luciferase reporter cells, uHTS | TWEAK-stimulated Fn14 reporter cells, luciferase luminescence, 8 h | inhibition, % at 10 µM | 2% of 360,000 active | AID 1159606, 2016; in the data active = inhibition above about 50%
PAX8 inh HTS: inhibitors of PAX8-driven TPO luciferase reporter, primary screen, RMG-I cells, single concentration | SteadyGlo, 24 h | inhibition, % at 12.6 µM | 1.2% of 360,000 active;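 active = mean replicate inhibition at least 60% with every replicate also reaching 60%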;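 also: luciferase light reporting Pax8 driven TPO promoter activity; plate controls were median of neutral control wells for no effect and mitoxantrone controls for full effect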
TROY NFkB inh: inhibitors of TROY-driven NF-kB signaling, primary screen, Q293 LMP1-TROYcd cells, NF-kB luciferase, uHTS. Q293 LMP1-TROYcd NF-kB luciferase reporter, 4 h. inhibition, % at 10 µM. 0.98% of 360,000 active;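 active = compounds whose plate-normalised and pattern-corrected inhibition of the luciferase reporter signal at the single screening dose is 50% or more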
LGR2 antag: inhibitors of bursicon-induced LGR2 CRE-luciferase signal, primary screen, cell-based, HEK293, CRE-luciferase reporter, bursicon stimulation; bursicon-stimulated, 4 h; inhibition, % at 9.99 µM; 0.35% of 380,000 active; AID 720647, 2013;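 active = drop in luminescence signal, shown as inhibition above about 50% in the replicate tests, limit read from the data, passing the limit was not always enough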;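 also: agonist challenge used bursicon conditioned medium at about half maximal strength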
Numbers without * were called inactive; ? = inconclusive; . = no result shown.

SMILES	EWS-Fli inh	TWEAK Fn14 block	PAX8 inh HTS	TROY NFkB inh	LGR2 antag
C[C@H]1CN([C@@H](C)CO)C(=O)c2cc(NC(=O)c3ccncc3)ccc2O[C@@H]1CN(C)Cc1ccc(C(=O)O)cc1	2.7	.	-1.0	.	-7.3
COc1ccc(C(=O)Nc2ccc(SC(F)F)cc2)cc1	.	1.6	-18.9	-60.6	-48.4
COc1ccc(-c2cc(N)n(S(=O)(=O)c3c(F)c(F)c(F)c(F)c3F)n2)cc1OC	45.8	50.8*	.	9.1	-14.8
CC(=O)N(C)c1ccc(OCC(O)Cn2c(C)nc3ccccc32)cc1 (stereo unspecified)	14.5	16.7	21.4	7.0	-13.8
CCOC(=O)CS(=O)(=O)c1nc(-c2ccc(F)cc2)cc(C(F)(F)F)n1	.	57.5*	.	51.3*	.
COc1ccc2c3c([nH]c2c1)[C@H](CO)N(C(=O)CN(C)C)CC31CCN(CC2CCCCC2)CC1	-5.1	.	.	.	-11.4
O=C(Nc1ccc2c(c1)OCCO2)c1ccc(Cl)c([N+](=O)[O-])c1	.	-12.9	-73.0	-28.1	-47.3
COc1ccc(C(=O)/C=C/Nc2ccc(S(=O)(=O)Nc3cccc(C(C)=O)c3)cc2)cc1	.	78.6*	-8.1	19.4	13.2
CCc1nn2cc(-c3ccccc3)nc2s1	.	93.3*	12.7	84.1*	.
COc1ccc(C(=O)Nc2ccccc2C(=O)Nc2ccc(C(=O)O)cc2)cc1	-29.5	81.4*	-33.5	1.0	-20.8
Cc1ccc(S(=O)(=O)Nc2ccc3c(c2)CC(=O)N([C@H](C)CO)C[C@H](C)[C@@H](CN(C)Cc2ccccc2)O3)cc1	3.4	.	27.5	.	4.4
COc1ccc(S(=O)(=O)Nc2ccc3c(c2)C(=O)N([C@@H](C)CO)C[C@H](C)[C@@H](CN(C)Cc2ccc(Cl)c(Cl)c2)OCCCC[C@@H](C)O3)cc1	49.1	.	71.4*	.	12.1
COC(=O)c1ccc(COc2cccc3c2CCN(Cc2cccc(C)c2)C3=O)o1	6.4	55.4*	-12.4	38.4	8.2
Cc1cc2nc(NCCCO)n(CC(=O)c3cc(C(C)(C)C)c(O)c(C(C)(C)C)c3)c2cc1C	25.6	61.5*	-9.0	48.0	1.4
N#C/C(N=Nc1ccccc1O)=N\Nc1ccccc1O	-22.1	87.5*	26.9	46.4	4.8
C[C@H](CO)N1C[C@H](C)[C@@H](CN(C)C(=O)Nc2cc(F)ccc2F)Oc2cc(/C=C/c3ccccc3)ccc2S1(=O)=O	22.3	.	66.4*	.	13.1
COc1ccc(S(=O)(=O)N[C@@H]2CC[C@H](CCn3cc(-c4ccccc4F)nn3)O[C@@H]2CO)cc1	4.2	.	8.1	.	9.5
COc1cc(/C=C2/SC(=S)N(Cc3ccccc3)C2=O)ccc1OCC(=O)O	15.5	-39.4	37.9	-11.9	1.7
CN1C(=O)c2cc(NC(=O)C3CCOCC3)ccc2OC[C@@H]2O[C@@H](CC(=O)NC3CCCC3)CC[C@H]21	4.3	.	-12.8	.	20.3
COc1ccc2nc(NC(=O)CSc3nc4ccccc4o3)sc2c1	.	35.0	.	68.2*	.
O=C1/C(=C/c2ccc(O)c([N+](=O)[O-])c2)SC(=S)N1Cc1ccccc1	-6.1	60.1*	15.3	33.8	-0.3
CCC(=O)N1[C@@H]2Cn3c(ccc(-c4cccnc4)c3=O)[C@H]1[C@@H](C(=O)NC1CCC1)[C@@H]2CO	-7.3	.	-4.2	.	0.9
O=C(Cc1ccccc1)Nc1ncnc2c1C(c1ccccc1)c1c(ccc3ccccc13)O2 (stereo unspecified)	16.7	51.4*	?	39.4	0.0
Cc1cc(C)c(C(CC(=O)c2cccs2)C(C#N)C#N)c(C)c1 (stereo unspecified)	-102.3	66.4*	-167.4	-24.0	.
O=Cc1nccc2ccccc12	19.1	-9.4	22.1	-2.9	0.8
SMILES	EWS-Fli inh	TWEAK Fn14 block	PAX8 inh HTS	TROY NFkB inh	LGR2 antag
COc1cccc(S(=O)(=O)N[C@@H]2CC[C@@H](CC(=O)NCc3ccccc3)O[C@@H]2CO)c1	-1.2	.	4.3	.	-13.2
O=C(Nc1nc2ccc(Br)cc2s1)c1ccco1	-6.3	46.1	-51.7	-27.6	42.2
O=C(C[n+]1cccc(CO)c1)Nc1nc2ccccc2s1	-0.9	-8.0	5.1	66.6*	10.1
CCOC(=O)c1c(C)n(-c2ccc(C)cc2)c2c(C(C(C)=O)C(=O)O)c(Br)c(O)c(O)c12 (stereo unspecified)	.	4.3	.	0.0	2.3
CN1CCN(c2ccc(NC(=O)N3CCc4ccccc43)cc2)CC1	61.9*	95.0*	48.9	77.2*	59.7*
Cc1ccc(CNC(=O)c2cc3c(=O)n4ccccc4nc3n(Cc3ccco3)c2=N)cc1	.	40.7	.	29.9	31.0
C[C@H]1CN([C@@H](C)CO)C(=O)c2cccc(NS(=O)(=O)c3cccs3)c2O[C@@H]1CN(C)S(=O)(=O)c1cn(C)cn1	7.7	.	.	.	-4.6
CN1[C@@H]2c3ccc(-c4cccnc4)c(=O)n3C[C@@H]2[C@@H](CO)[C@@H]1C(=O)NC1Cc2ccccc2C1	2.8	.	-29.9	.	7.3
COc1ccc(NC(=O)Nc2ccc3c(c2)C(=O)N([C@@H](C)CO)C[C@@H](C)[C@H](CN(C)S(=O)(=O)c2ccc(Cl)cc2)OCCCC[C@@H](C)O3)cc1	5.6	.	16.8	.	34.7
Cc1ccc(S(=O)(=O)Nc2ccc3c(c2)C(=O)N([C@H](C)CO)C[C@H](C)[C@@H](CN(C)Cc2ccc(C(F)(F)F)cc2)OCCCC[C@@H](C)O3)cc1	3.1	.	6.6	.	14.9
FC(F)(F)c1nc(N2CCN(c3ccccc3)CC2)nc2c1CCCCC2	.	93.5*	1.5	57.2*	.
CCC(C)N(CC(=O)Nc1cccc(C)c1C)C(=O)CCl (stereo unspecified)	.	59.6*	.	7.8	.
CCc1cccc(CC)c1NC(=O)/C(C#N)=C/c1ccccc1C(F)(F)F	.	82.8*	15.7	42.2	40.8
Cc1noc(C)c1NC(=O)Nc1ccc2c(c1)CC(=O)N([C@H](C)CO)C[C@@H](C)[C@H](CN(C)S(=O)(=O)c1ccc(Cl)cc1)O2	3.1	.	4.5	.	6.8
C[C@@H]1CN([C@@H](C)CO)C(=O)Cc2cc(NS(=O)(=O)c3ccc(F)cc3)ccc2O[C@H]1CN(C)Cc1ccc(Oc2ccccc2)cc1	17.2	.	86.1*	.	-8.1
COC(=O)c1c(-c2cccs2)csc1NC(=O)CN1CCOCC1	.	21.1	.	66.6*	.
CCCNC(=O)C[C@H]1CC[C@@H]2[C@H](COc3ccc(NC(=O)Cc4ccccc4)cc3C(=O)N2C)O1	-4.7	.	4.8	.	-2.7
O=C(Nc1nc(-c2ccco2)c(-c2ccco2)s1)C1CC(=O)N(c2ccc3c(c2)OCCO3)C1 (stereo unspecified)	.	80.5*	4.4	29.4	.
COc1ccc(COc2cc(-c3cccc(OC)c3)nc3ccc(NC(=O)C(C)C)cc23)cc1	55.0*	19.2	-65.8	6.7	9.5
CCCN(C)C[C@@H]1Oc2ncc(-c3cccc(C(=O)N(C)C)c3)cc2C(=O)N([C@@H](C)CO)C[C@H]1C	-3.2	.	.	.	13.5

Assay outcomes from PubChem BioAssay.
